NPC1 prom act: activators of NPC1 promoter; Huh7 NPC1 promoter luciferase reporter, 24 h; Potency, µM (titrated, usually from 9.22 µM), inactives show at the top dose activation, usual class: activators; hit rate 2.4% among 320,000; further: % of control where 0% means no effect; nearly all actives have a fitted effect of over 60% in size
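Compounds in DMSO were transferred onto Huh7 NPC1-luciferase reporter cells pre-incubated 2 h; after 24 h at 37 °C, Amplite reagent was dispensed and luminescence recorded 10 min later.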
p53 reactivator: re-activators of mutant p53 | hit rate 0.063% among 320,000 | H1299 p53-A138V BP100-luciferase reporter, luminescence, 24 h | Potency, µM (series often up to 92.2 µM), inactives show at the top dose activity change, positive = activation, hits mostly activators | AID 504706; further: % of control where 0% means no effect; nearly all actives have a fitted effect of over 45% in size
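H1299 (p53-null), stable ts p53-A138V + BP100-Luc; 1000 cells/well, Opti-MEM/10% FBS; cpd 4 pt, 1:5; 24 h, 37 deg C, 5% CO2; detection reagent 10 min RT; luminescence.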
SMN2 splice enh: enhancers of SMN2 splice variant expression; HEK293 SMN2-luciferase splicing reporter, luminescence, 30-36 h; Potency, µM (titrated, usually from 46.1 µM), for the others: at the top dose activity change, positive = activation, hits mostly activators; hit rate 2.8% among 210,000; further: % of control where 0% means no effect; nearly all actives have a fitted effect of over 55% in size
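HEK293 cells carry an SMN2 […]–luciferase reporter in which exon 7 inclusion puts luciferase in frame. Cells were plated 10-12 h before compound addition, then incubated 30-36 h at 37C. ONE-Glo luminescence was read; sodium butyrate at 4.5 mM final served as control.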
ELG1 genotoxic: induces genotoxicity in HEK293T cells with luciferase-tagged ELG1 | HEK293T ELG1-luciferase reporter, luminescence, 16 h | Potency, µM (doses to about 46 µM), for inactives: top-dose activity change, positive = activation, most hits filed as activators | hit rate 1.3% among 330,000 | AID 504466; further: % of control where 0% means no effect; nearly all actives have a fitted effect of over 60% in size
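Reporter readout depends on ELG1 protein level, which increases with genetic stress. After 16 hr compound exposure at 37 °C, luciferase activity was quantified using ONE-Glo.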
FLuc counter: firefly luciferase modulation, counter-screen for miR-21 project; P08659; purified FLuc, Km substrates, luminescence inhibition; Potency, µM (series often up to 57.5 µM), without a hit: top-dose activity change, negative = inhibition, hits mostly inhibitors; hit rate 6.9% among 360,000;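 further: plate controls were vehicle for no effect and reference inhibitor for full effect; nearly all actives have a fitted effect of over 55% in size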
Target sequence (P08659 whole entry, looked up): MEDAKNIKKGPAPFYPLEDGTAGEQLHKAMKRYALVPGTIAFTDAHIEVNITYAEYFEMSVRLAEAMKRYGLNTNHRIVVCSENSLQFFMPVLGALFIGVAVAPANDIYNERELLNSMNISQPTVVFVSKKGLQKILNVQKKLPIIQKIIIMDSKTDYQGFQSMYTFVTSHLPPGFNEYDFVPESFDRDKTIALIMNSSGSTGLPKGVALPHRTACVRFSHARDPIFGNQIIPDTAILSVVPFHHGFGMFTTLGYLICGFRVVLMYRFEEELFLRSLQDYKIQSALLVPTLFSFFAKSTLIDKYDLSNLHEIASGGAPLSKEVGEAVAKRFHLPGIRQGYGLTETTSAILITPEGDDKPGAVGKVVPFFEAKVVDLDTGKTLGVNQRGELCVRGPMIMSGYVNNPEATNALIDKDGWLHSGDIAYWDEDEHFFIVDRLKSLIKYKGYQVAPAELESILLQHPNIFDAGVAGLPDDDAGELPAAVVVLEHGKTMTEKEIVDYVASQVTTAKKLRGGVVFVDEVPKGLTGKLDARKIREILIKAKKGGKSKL
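Biochemical qHTS of compounds, final roughly 60 µM downward over six points, against 10 nM purified firefly luciferase using Km concentrations of substrates (10 uM D-luciferin, 10 uM ATP) in Tris acetate pH 7.5 buffer; luminescence output.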
Rab9 promoter act: activates the Rab9 promoter; Huh7 Rab9 promoter-luciferase reporter, luminescence, 24 h; Potency, µM (series often up to 9.22 µM), without a hit: top-dose activation, negative = inhibition, most hits filed as activators; hit rate 2.8% among 320,000; further: % of control where 0% means no effect; nearly all actives have a fitted effect of over 60% in size
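Measured in stably transfected Huh7 cells bearing a Rab9 promoter–luciferase construct: 24 h compound treatment at 37 °C, followed by luminescence detection.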
* = called active by the depositor; ? = inconclusive; . = no result shown; [ ] = another dose, or the depositor's remark. Most compounds without a hit are left out; they make up all but 7.3% or so of the library. The call rests on the fitted dose curve; in most records, active means well fitted curve in the direction sought with a large enough effect; inconclusive means small, poorly fitted or top-dose-only effect, or another doubt; inactive means no such curve, though single readings can be large; an effect the other way counts as inactive or inconclusive. Potency means the concentration at half of the fitted maximal effect.

SMILES	NPC1 prom act	p53 reactivator	SMN2 splice enh	ELG1 genotoxic	FLuc counter	Rab9 promoter act
CCC(=O)Nc1cccc(-c2nnc(-c3cccc(NC(=O)CC)c3)o2)c1	1%	-7%	-19%	-6%	?	-3%
Cc1ccc(/C=C/c2onc(C)c2S(=O)(=O)N2CCC(C(=O)N3CC(C)Oc4ccccc43)CC2)cc1 (stereo unspecified)	.	.	.	.	0%	.
CCn1nnc(NC(=O)c2ccc(-c3ccc(Cl)cc3)o2)n1	19%	11%	26%	?	17µM*	20%
C/C(=N\NC(=O)COc1ccccc1[N+](=O)[O-])c1cccs1	?	3%	25µM*	?	24µM*	3.2µM*
O=C(Nc1ccc(Cl)cc1)c1ccc(-c2ccccn2)s1	1.6µM*	14%	.	23%	?	2.8µM*
COc1cc(NC(=O)c2ccccc2-c2ccccc2)cc(OC)c1	-2%	-2%	-13%	-5%	-2%	-4%
CCOC(=O)Cc1c(C(=O)OCC)nnc2c(-c3ccccc3)c(C)nn12	.	.	-2%	.	-18%	.
O=Cc1ccc(OC(=O)/C=C/c2ccccc2)cc1	-1%	8%	.	1%	19µM*	5%
COc1cc(OC)c(NS(=O)(=O)c2c(C)nc3sc(C)cn3c2=O)cc1Cl	.	.	.	.	-9%	.
O=C(N/N=C/c1cc(O)ccc1Br)c1cccnc1	-35%	25%	.	?	?	-36%
CC(=O)c1c(C)[nH]c(C(=O)OCC(=O)N2CCc3ccccc32)c1C	4µM*	?	.	6%	-18%	?
COc1ccc(C2C3=C(CCCC3=O)Nc3nc(-c4cc(OC)c(OC)c(OC)c4)nn32)cc1OC (stereo unspecified)	-2%	-13%	8.9µM*	21µM*	3%	-14%
O=C(Nc1nc2c(F)cccc2s1)c1ccc2c(c1)OCCO2	.	.	.	.	0.54µM*	.
CCOC(=O)c1ccc(NC(=O)C2C3CCCCC32)cc1 (stereo unspecified)	?	0%	.	23%	15µM*	?
COc1ccc(Cn2cccc(NC(=O)Nc3cccc(OC)c3)c2=O)cc1	0%	7%	.	-7%	21µM*	2%
O=C(Nc1ccc2c(c1)OCCO2)c1cccc(Cl)c1Cl	3.5µM*	?	.	2.6µM*	7.6µM*	1.6µM*
Cc1ccc(S(=O)(=O)N(C)CC(=O)Nc2ccncc2)cc1	0%	3%	2%	-10%	-2%	-11%
CCc1noc(C)c1C(=O)Nc1nc(-c2ccccc2)c(C(C)=O)s1	-1%	21%	.	-2%	15µM*	-9%
O=C(Nc1ccc(NC(=O)C2CCCCC2)nc1)c1ccccn1	?	11%	22µM*	?	17µM*	3.5µM*
CC(C)CN1C(=O)c2ccc(C(=O)Nc3ccccn3)cc2C1=O	?	?	-5%	?	2.7µM*	?
COc1ccc(Cl)cc1C(=O)Nc1ccncc1	-5%	-12%	.	-4%	-19%	7%
COc1ccc(OC)c2c1sc(=NC(=O)c1ccco1)n2C	17%	-5%	28%	?	-2%	4%
COc1ccc(NC(=S)NCc2cccs2)cc1	-1%	3%	?	-1%	?	4%
O=C(/C=C/c1ccccc1)Nc1ccc(Br)cn1	3%	0%	11µM*	?	?	1.4µM*
CCOc1ccccc1CNC(=O)C1CCN(S(=O)(=O)c2c(C)noc2/C=C/c2ccccc2F)CC1	.	.	.	.	2%	.
CCOc1ccc(CC(=O)N/N=C/c2cccnc2)cc1	-1%	0%	.	0%	1%	0%
O=C(O)c1cccc(N/N=C/c2ccc(OC(F)(F)F)cc2)c1	?	.	.	?	0.067µM*	0.032µM*

Compound activity (PubChem)
